PubChem BioAssay AID1159580 (chemical genetic matrix, 2015)
The campaign covered roughly 5,500 compounds. About 2,000 (36%) were called active. About 18% were inconclusive and are not listed. Cut-off read from the data, not from the text of the source: active = normalized growth mostly below about 0.91 (no sharp cut-off); inconclusive = no clear call, values can overlap the other calls; inactive = mostly above about 0.92. The list shows a part of the results.

Assay: chemical genetic growth profiling, strain panel (AID 1159580);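 note: tested at 20 µM; growth read once vehicle control cultures reached saturation at 30 °C; 1 = growth at the plate median or of vehicle wells; lower values mean less growth of the strain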
Conditions: S. cerevisiae deletion strains, growth OD

Measured: normalized growth

CC(=O)O[C@H]1CC2CCC3C(CC[C@@]4(C)C3C[C@H]([N+]3(C)CCCCC3)[C@@H]4OC(C)=O)[C@@]2(C)C[C@@H]1N1CCCCC1 (stereo not given in full)
inactive: locus YAL021C, strain ccr4, active compounds read low 1.02 | locus YAL026C, strain drs2, active compounds read low 1.03 | locus YAL030W, strain snc1, active compounds read low 1.03 | locus YBL061C, strain skt5, active compounds read low 1.02 | locus YBR009C, strain hhf1, active compounds read low 1.03 | locus YBR023C, strain chs3, active compounds read low 1.02 | locus YBR171W, strain sec66, active compounds read low 1.04 | locus YBR231C, strain swc5, active compounds read low 1.03 | locus YBR279W, strain paf1, active compounds read low 1.03 | locus YCL011C, strain gbp2, active compounds read low 1.03 | locus YCL016C, strain dcc1, active compounds read low 1.02 | locus YCL061C, strain MRC1, active compounds read low 1.02 | locus YCL069W, strain vba3, active compounds read low 1.02 | locus YCR088W, strain abp1, active compounds read low 1.02 | locus YDL005C, strain med2, active compounds read low 1.03 | locus YDL040C, strain nat1, active compounds read low 1.01 | locus YDR001C, strain nth1, active compounds read low 1.02 | locus YDR069C, strain doa4, active compounds read low 1.02 | locus YDR137W, strain rgp1, active compounds read low 1.07 | locus YDR159W, strain sac3, active compounds read low 1.03 | locus YDR195W, strain ref2 1.03 | locus YDR297W, strain sur2, active compounds read low 1.02 | locus YDR334W, strain swr1, active compounds read low 1.02 | locus YDR335W, strain msn5, active compounds read low 1.02 | locus YDR392W, strain spt3, active compounds read low 0.868 | locus YEL003W, strain gim4, active compounds read low 1.02 | locus YEL037C, strain rad23, active compounds read low 1.02 | locus YEL061C, strain CIN8 (second series), active compounds read low 1.03 | locus YER015W, strain faa2, active compounds read low 1.02 | locus YER016W, strain bim1, active compounds read low 1.02 | locus YER111C, strain swi4, active compounds read low 1.01 | locus YER155C, strain BEM2 (second series), active compounds read low 1.03 | locus YFR010W, strain ubp6, active compounds read low 1.01 | locus YGL167C, strain pmr1, active compounds read low 1.04 | locus YGL173C, strain kem1, active compounds read low 1.03 | locus YGL227W, strain vid30, active compounds read low 1.02 | locus YGL240W, strain doc1, active compounds read low 1.04 | locus YGL253W, strain hxk2, active compounds read low 1.01 | locus YHR013C, strain ard1, active compounds read low 1.01 | locus YHR027C, strain rpn1, active compounds read low 1.02 | locus YHR030C, strain SLT2, active compounds read low 1.05 | locus YHR079C, strain IRE1, active compounds read low 1.03 | locus YHR142W, strain chs7, active compounds read low 1.02 | locus YJL092W, strain hpr5, active compounds read low 1.01 | locus YJL095W, strain BCK1 (second series), active compounds read low 1.02 | locus YJL095W, strain BCK1, active compounds read low 0.993 | locus YJL115W, strain asf1, active compounds read low 1.02 | locus YJL129C, strain trk1, active compounds read low 1.03 | locus YJL154C, strain vps35, active compounds read low 1.02 | locus YJL164C, strain tpk1, active compounds read low 1 | locus YJL166W, strain qcr8, active compounds read low 1.03 | locus YJL187C, strain SWE1, active compounds read low 1.03 | locus YJR066W, strain TOR1, active compounds read low 0.979 | locus YKL160W, strain elf1, active compounds read low 1.03 | locus YKR026C, strain gcn3, active compounds read low 0.998 | locus YKR091W, strain srl3, active compounds read low 1.03 | locus YLL001W, strain dnm1, active compounds read low 1.01 | locus YLL026W, active compounds read low 1.02 | locus YLL041C, strain sdh2, active compounds read low 1.02 | locus YLR027C, strain aat2, active compounds read low 1.02 | locus YLR113W, strain HOG1, active compounds read low 0.99 | locus YLR221C, strain rsa3, active compounds read low 1.01 | locus YLR258W, strain gsy2, active compounds read low 1.02 | locus YLR262C, strain YPT6 (second series), active compounds read low 1.04 | locus YLR320W, strain mms22, active compounds read low 1.02 | locus YLR342W, strain FKS1, active compounds read low 1.02 | locus YLR357W, strain rsc2, active compounds read low 1.04 | locus YLR370C, strain arc18, active compounds read low 1.02 | locus YLR384C, strain iki3, active compounds read low 1.03 | locus YML120C, strain ndi1, active compounds read low 1.02 | locus YMR058W, strain fet3, active compounds read low 1.03 | locus YMR125W, strain sto1, active compounds read low 1.05 | locus YMR129W, active compounds read low 1.02 | locus YMR205C, strain PFK2, active compounds read low 1.05 | locus YMR231W, strain pep5, active compounds read low 1.02 | locus YNL071W, strain lat1, active compounds read low 1.01 | locus YNL183C, strain NPR1, active compounds read low 0.965 | locus YNL209W, strain ssb2, active compounds read low 1.02 | locus YNL248C, strain rpa49, active compounds read low 1.01 | locus YNL322C, strain KRE1 (second series), active compounds read low 1.02 | locus YNR049C, strain mso1, active compounds read low 1.01 | locus YOR001W, strain rrp6, active compounds read low 1.02 | locus YOR070C, strain gyp1, active compounds read low 1.01 | locus YOR080W, strain dia2, active compounds read low 1.04 | locus YOR083W, strain WHI5, active compounds read low 1.02 | locus YOR106W, strain vam3, active compounds read low 1.02 | locus YOR231W, strain MKK1, active compounds read low 1.04 | locus YOR265W, strain rbl2, active compounds read low 1.02 | locus YOR270C, strain vph1, active compounds read low 1.04 | locus YOR290C, strain snf2, active compounds read low 1.03 | locus YPL051W, strain arl3, active compounds read low 1.01 | locus YPL078C, strain atp4, active compounds read low 1.02 | locus YPL106C, strain sse1, active compounds read low 1.02 | locus YPL240C, strain hsp82, active compounds read low 1.01 | locus YPL256C, strain CLN2, active compounds read low 1.04
